Laboratory results taken from the supplement of paper PMC8728848.
This is one part of a sample in which the strongest signals are shown more often than they occur.

Key:
Assay in all cases: glycan array binding signal (z-score within array); higher = stronger binding
Conditions in all cases: glycan notation: IUPAC condensed, linker removed
[1] = target: GlcNAc(b1-3)Gal(b1-4)GlcNAc(b1-2)Man(a1-3)[GlcNAc(b1-3)Gal(b1-4)GlcNAc(b1-2)Man(a1-6)]Man(b1-4)GlcNAc(b1-4)GlcNAc
Summary of the method: (§1)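 The binding signal is a Z-score computed within each array. Data were drawn from 3228 arrays in the Consortium for Functional Glycomics database, restricted to those with a known protein sequence. Scores were averaged over arrays of the same protein sequence at different concentrations or buffers, and over linkers, and negative values can be taken as non-binding.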

[2] = target: GlcNAc(b1-3)Gal(b1-4)GlcNAc(b1-3)Gal(b1-4)GlcNAc(b1-2)[GlcNAc(b1-3)Gal(b1-4)GlcNAc(b1-3)Gal(b1-4)GlcNAc(b1-6)]Man(a1-6)[GlcNAc(b1-3)Gal(b1-4)GlcNAc(b1-3)Gal(b1-4)GlcNAc(b1-2)Man(a1-3)]Man(b1-4)GlcNAc(b1-4)[Fuc(a1-6)]GlcNAc
Summary of the method: as §1

[3] = target: GlcNAc(b1-3)Gal(b1-4)GlcNAc(b1-3)[GlcNAc(b1-3)Gal(b1-4)GlcNAc(b1-3)]GalNAc
Summary of the method: as §1

[4] = target: GlcNAc(b1-3)[GlcNAc(b1-6)]GalNAc
Summary of the method: as §1

[5] = target: GlcNAc(b1-6)Gal(b1-4)GlcNAc
Summary of the method: as §1

Kdn(a2-3)Gal(b1-3)GalNAc = target: Kdn(a2-3)Gal(b1-3)GalNAc
Summary of the method: as §1

Kdn(a2-3)Gal(b1-4)GlcNAc = target: Kdn(a2-3)Gal(b1-4)GlcNAc
Summary of the method: as §1

[6] = target: Man(a1-2)Man(a1-3)[Man(a1-6)]Man(a1-6)[Man(a1-2)Man(a1-3)]Man(b1-4)GlcNAc(b1-4)GlcNAc
Summary of the method: as §1

Neu5Ac(a2-3)Gal = target: Neu5Ac(a2-3)Gal
Summary of the method: as §1

[7] = target: Neu5Ac(a2-3)Gal(b1-3)GlcNAc(b1-2)Man(a1-3)[Neu5Ac(a2-3)Gal(b1-3)GlcNAc(b1-2)Man(a1-6)]Man(b1-4)GlcNAc(b1-4)GlcNAc
Summary of the method: as §1

[8] = target: Neu5Ac(a2-3)Gal(b1-3)GlcNAc(b1-3)Gal(b1-3)GlcNAc
Summary of the method: as §1

[9] = target: Neu5Ac(a2-3)Gal(b1-3)[Fuc(a1-4)]GlcNAc
Summary of the method: as §1

[10] = target: Neu5Ac(a2-3)Gal(b1-4)GlcNAc(b1-2)Man
Summary of the method: as §1

[11] = target: Neu5Ac(a2-3)Gal(b1-4)GlcNAc(b1-2)[Neu5Ac(a2-3)Gal(b1-4)GlcNAc(b1-4)]Man(a1-3)[GlcNAc(b1-4)][Neu5Ac(a2-3)Gal(b1-4)GlcNAc(b1-2)[Neu5Ac(a2-3)Gal(b1-4)GlcNAc(b1-6)]Man(a1-6)]Man(b1-4)GlcNAc(b1-4)GlcNAc
Summary of the method: as §1

[12] = target: Neu5Ac(a2-3)Gal(b1-4)GlcNAc(b1-3)Gal(b1-3)GlcNAc
Summary of the method: as §1

[13] = target: Neu5Ac(a2-3)Gal(b1-4)GlcNAc(b1-3)Gal(b1-4)GlcNAc
Summary of the method: as §1

[14] = target: Neu5Ac(a2-3)Gal(b1-4)GlcNAc(b1-3)Gal(b1-4)[Fuc(a1-3)]GlcNAc
Summary of the method: as §1

[15] = target: Neu5Ac(a2-3)Gal(b1-4)GlcNAc6S
Summary of the method: as §1

[16] = target: Neu5Ac(a2-3)Gal(b1-4)[Fuc(a1-3)]GlcNAc
Summary of the method: as §1

[17] = target: Neu5Ac(a2-3)GalNAc(b1-4)GlcNAc
Summary of the method: as §1

[18] = target: Neu5Ac(a2-6)Gal(b1-4)GlcNAc
Summary of the method: as §1

[19] = target: Neu5Ac(a2-6)Gal(b1-4)GlcNAc(b1-2)Man(a1-3)[Neu5Ac(a2-3)Gal(b1-4)GlcNAc(b1-2)Man(a1-6)]Man(b1-4)GlcNAc(b1-4)GlcNAc
Summary of the method: as §1

[20] = target: Neu5Ac(a2-6)Gal(b1-4)GlcNAc(b1-3)Gal(b1-3)GlcNAc
Summary of the method: as §1

[21] = target: Neu5Ac(a2-6)Gal(b1-4)GlcNAc(b1-3)Gal(b1-4)GlcNAc(b1-3)Gal(b1-4)GlcNAc(b1-2)Man(a1-3)[Neu5Ac(a2-6)Gal(b1-4)GlcNAc(b1-3)Gal(b1-4)GlcNAc(b1-3)Gal(b1-4)GlcNAc(b1-2)Man(a1-6)]GalNAc
Summary of the method: as §1

[22] = target: Neu5Ac(a2-6)GlcNAc(b1-4)GlcNAc(b1-4)GlcNAc
Summary of the method: as §1

Neu5Ac(a2-8)Neu5Ac = target: Neu5Ac(a2-8)Neu5Ac
Summary of the method: as §1

[23] = target: Neu5Ac(a2-8)Neu5Ac(a2-8)Neu5Ac
Summary of the method: as §1

B1: SAOUHSC 00176 (Staphylococcus aureus) (protein)
chain: MSKILKCITLAVVMLLIVTACGPNRSKEDIDKALNKDNSKDKPNQLTMWVDGDKQMAFYKKITDQYTKKTGIKVKLVNIGQNDQLENISLDAPAGKGPDIFFLAHDNTGSAYLQGLAAEIKLSKDELKGFNKQALKAMNYDNKQLALPAIVETTALFYNKKLVKNAPQTLEEVEANAAKLTDSKKKQYGMLFDAKNFYFNYPFLFGNDDYIFKKNGSEYDIHQLGLNSKHVVKNAERLQKWYDKGYLPKAATHDVMIGLFKEGKVGQFVTGPWNINEYQETFGKDLGVTTLPTDGGKPMKPFLGVRGWYLSEYSKHKYWAKDLMLYITSKDTLQKYTDEMSEITGRVDVKSSNPNLKVFEKQARHAEPMPNIPEMRQVWEPMGNASIFISNGKNPKQALDEATNDITQNIKILHPSQNDKKGD
[1]
  glycan array binding signal (z-score): -0.101
[2]
  glycan array binding signal (z-score): -0.059
[3]
  glycan array binding signal (z-score): -0.02
[4]
  glycan array binding signal (z-score): -0.149
[5]
  glycan array binding signal (z-score): -0.124
Kdn(a2-3)Gal(b1-3)GalNAc
  glycan array binding signal (z-score): -0.129
Kdn(a2-3)Gal(b1-4)GlcNAc
  glycan array binding signal (z-score): -0.143
[6]
  glycan array binding signal (z-score): -0.172
Neu5Ac(a2-3)Gal
  glycan array binding signal (z-score): -0.179
[7]
  glycan array binding signal (z-score): 1.08
[8]
  glycan array binding signal (z-score): -0.055
[9]
  glycan array binding signal (z-score): -0.157
[10]
  glycan array binding signal (z-score): 0.473
[11]
  glycan array binding signal (z-score): -0.073
[12]
  glycan array binding signal (z-score): -0.09
[13]
  glycan array binding signal (z-score): 0.002
[14]
  glycan array binding signal (z-score): -0.015
[15]
  glycan array binding signal (z-score): -0.027
[16]
  glycan array binding signal (z-score): -0.132
[17]
  glycan array binding signal (z-score): -0.141
[18]
  glycan array binding signal (z-score): -0.148
[19]
  glycan array binding signal (z-score): -0.114
[20]
  glycan array binding signal (z-score): -0.079
[21]
  glycan array binding signal (z-score): 0.358
[22]
  glycan array binding signal (z-score): 2.56
Neu5Ac(a2-8)Neu5Ac
  glycan array binding signal (z-score): -0.022
[23]
  glycan array binding signal (z-score): -0.055
